According to PubChem BioAssay (EPA / NIEHS):
Results filed as inconclusive are left out. Activity calls are given as the source filed them. The calls were made as follows: active = hit-call score of the fitted dose curve at least 0.9, where 1 is the maximum; inconclusive = response in the unintended direction; inactive = score below 0.9.

Key:
[1] = biological target: Peroxisome proliferator-activated receptor gamma (Homo sapiens) (UniProt P37231); assay: ATG_PPARg_TRANS: Attagene TRANS-FACTORIAL HepG2 Assay for human Peroxisome Proliferator-activated Receptor-gamma (PPARg) (AID 2283007)
Summary of the method: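 Transient transfection of HepG2 with GAL4-UAS-driven reporter units; chemical dosing 24 h; total RNA → oligo(dT) RT → PCR with reporter primers → 6-FAM primer extension → HpaI digest 2 h 37 C → capillary electrophoresis. Positive direction vs DMSO.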

[2] = biological target: Nuclear receptor subfamily 1 group I member 2 (Homo sapiens) (UniProt O75469); assay: ATG_PXR_TRANS: Attagene TRANS-FACTORIAL HepG2 Assay for human Pregnane X Receptor (PXR) (AID 2283008)
Summary of the method: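 Multiplexed TRANS reporter panel in HepG2; this component tracks PXR-Gal4-driven reporter mRNA after 24 h dosing, measured by RT-PCR with capillary electrophoresis fluorescence, fitted against DMSO.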

[3] = biological target: Retinoic acid receptor RXR-alpha (Homo sapiens) (UniProt P19793); assay: ATG_RXRa_TRANS: Attagene TRANS-FACTORIAL HepG2 Assay for human Retinoid X Receptor alpha (RXRa) (AID 2283012)
Summary of the method: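 TRANS format reporting activity of exogenous RXRa-Gal4 chimera in transiently transfected HepG2, 24 h exposure. Reporter transcripts quantified by RT-PCR with capillary electrophoresis, with gain of signal scored relative to DMSO.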

[4] = biological target: human Vitamin D Receptor (VDR), VDR (gene 7421) (UniProt P11473); assay: ATG_VDR_TRANS: Attagene TRANS-FACTORIAL HepG2 Assay for human Vitamin D Receptor (VDR) (AID 2283022)
Summary of the method: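 RT-PCR/capillary electrophoresis read-out of reporter mRNA induction in transiently transfected HepG2; 24 h dosing; chimeric NR-Gal4 (TRANS format); gain-of-signal fit against DMSO baseline.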

[5] = biological target: human RAR-related Orphan Receptor gamma (RORg), RORC (gene 6097) (UniProt P51449); assay: ATG_RORg_TRANS: Attagene TRANS-FACTORIAL HepG2 Assay for human RAR-related Orphan Receptor gamma (RORg) (AID 2283011)
Summary of the method: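 Transient MRTU transfection of HepG2 (TRANS format, exogenous NR-Gal4 chimera). 24 h dosing. Total RNA → oligo(dT) RT → PCR → 6-FAM labelling → HpaI cut → CE. Gain vs DMSO.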

[6] = biological target: human RAR-related Orphan Receptor beta (RORb), RORB (gene 6096) (UniProt Q92753); assay: ATG_RORb_TRANS: Attagene TRANS-FACTORIAL HepG2 Assay for human RAR-related Orphan Receptor beta (RORb) (AID 2283010)
Summary of the method: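 Read-out is reporter mRNA induction, quantified by RT-PCR with fluorescent capillary electrophoresis, 24 h post-dose in transiently transfected HepG2 expressing exogenous NR-Gal4 chimera. Activity fitted upward versus DMSO.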

[7] = biological target: human Retinoid X Receptor beta (RXRb), RXRB (gene 6257) (UniProt P28702); assay: ATG_RXRb_TRANS: Attagene TRANS-FACTORIAL HepG2 Assay for human Retinoid X Receptor beta (RXRb) (AID 2283013)
Summary of the method: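 Readout is reporter transcript induction after 24 h dosing. It is measured by RT-PCR of total RNA followed by fluorescent capillary electrophoresis. HepG2 liver cells carry transfected multiple reporter units driven by an exogenous RXRb-Gal4 fusion; activity is relative to DMSO.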

[8] = biological target: human Thyroid Receptor alpha (THRa1), THRA (gene 7067) (UniProt P10827); assay: ATG_THRa1_TRANS: Attagene TRANS-FACTORIAL HepG2 Assay for human Thyroid Receptor alpha (THRa1) (AID 2283014)
Summary of the method: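 Transient HepG2 transfection, NR-Gal4 chimera driving GAL4-UAS reporters; 24 h compound exposure; total RNA, oligo(dT) RT, PCR, fluorescent primer extension, capillary electrophoresis. Upward direction vs DMSO control.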

Measured: AC50

Peroxisome proliferator-activated receptor gamma (Homo sapiens), sequence (P37231 whole entry, looked up, the tested form may be a part): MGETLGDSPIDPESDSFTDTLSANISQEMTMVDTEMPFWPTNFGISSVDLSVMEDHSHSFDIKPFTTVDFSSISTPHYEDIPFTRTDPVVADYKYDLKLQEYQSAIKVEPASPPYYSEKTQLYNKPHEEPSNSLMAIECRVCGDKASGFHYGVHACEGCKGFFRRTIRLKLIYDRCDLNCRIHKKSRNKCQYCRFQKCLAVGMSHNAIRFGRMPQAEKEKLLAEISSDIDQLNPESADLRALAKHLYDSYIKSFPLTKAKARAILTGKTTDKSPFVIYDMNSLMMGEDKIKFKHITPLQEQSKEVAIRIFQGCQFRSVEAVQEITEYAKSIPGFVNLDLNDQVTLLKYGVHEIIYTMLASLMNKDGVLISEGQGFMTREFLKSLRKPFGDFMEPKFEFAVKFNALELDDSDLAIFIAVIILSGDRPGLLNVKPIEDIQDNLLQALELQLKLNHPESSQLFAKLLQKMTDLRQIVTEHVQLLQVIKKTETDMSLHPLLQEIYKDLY
human Vitamin D Receptor (VDR), VDR (gene 7421), sequence (P11473 whole entry, looked up, the tested form may be a part): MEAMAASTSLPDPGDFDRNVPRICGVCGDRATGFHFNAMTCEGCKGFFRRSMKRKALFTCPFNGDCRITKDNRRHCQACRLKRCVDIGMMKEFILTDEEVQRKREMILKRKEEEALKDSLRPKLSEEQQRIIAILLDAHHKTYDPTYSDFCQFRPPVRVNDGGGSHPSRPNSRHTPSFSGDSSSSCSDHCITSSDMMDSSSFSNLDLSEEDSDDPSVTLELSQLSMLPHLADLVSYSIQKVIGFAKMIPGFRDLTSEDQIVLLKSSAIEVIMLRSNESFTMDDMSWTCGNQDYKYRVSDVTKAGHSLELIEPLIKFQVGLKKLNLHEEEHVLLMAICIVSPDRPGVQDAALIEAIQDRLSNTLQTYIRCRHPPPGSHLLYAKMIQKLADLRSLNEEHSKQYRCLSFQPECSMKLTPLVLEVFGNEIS
Nuclear receptor subfamily 1 group I member 2 (Homo sapiens), sequence (O75469 whole entry, looked up, the tested form may be a part): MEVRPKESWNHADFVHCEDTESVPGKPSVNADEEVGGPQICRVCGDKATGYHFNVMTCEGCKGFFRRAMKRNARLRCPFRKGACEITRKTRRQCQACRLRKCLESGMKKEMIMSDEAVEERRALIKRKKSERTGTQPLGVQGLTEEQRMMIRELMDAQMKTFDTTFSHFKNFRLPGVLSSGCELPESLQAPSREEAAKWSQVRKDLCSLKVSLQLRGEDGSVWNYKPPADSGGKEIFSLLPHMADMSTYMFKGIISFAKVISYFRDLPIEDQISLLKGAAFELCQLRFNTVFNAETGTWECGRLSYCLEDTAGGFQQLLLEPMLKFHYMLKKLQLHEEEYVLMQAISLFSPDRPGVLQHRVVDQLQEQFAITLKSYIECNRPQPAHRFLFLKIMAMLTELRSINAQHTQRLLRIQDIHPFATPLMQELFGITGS
human Retinoid X Receptor beta (RXRb), RXRB (gene 6257), sequence (P28702 whole entry, looked up, the tested form may be a part): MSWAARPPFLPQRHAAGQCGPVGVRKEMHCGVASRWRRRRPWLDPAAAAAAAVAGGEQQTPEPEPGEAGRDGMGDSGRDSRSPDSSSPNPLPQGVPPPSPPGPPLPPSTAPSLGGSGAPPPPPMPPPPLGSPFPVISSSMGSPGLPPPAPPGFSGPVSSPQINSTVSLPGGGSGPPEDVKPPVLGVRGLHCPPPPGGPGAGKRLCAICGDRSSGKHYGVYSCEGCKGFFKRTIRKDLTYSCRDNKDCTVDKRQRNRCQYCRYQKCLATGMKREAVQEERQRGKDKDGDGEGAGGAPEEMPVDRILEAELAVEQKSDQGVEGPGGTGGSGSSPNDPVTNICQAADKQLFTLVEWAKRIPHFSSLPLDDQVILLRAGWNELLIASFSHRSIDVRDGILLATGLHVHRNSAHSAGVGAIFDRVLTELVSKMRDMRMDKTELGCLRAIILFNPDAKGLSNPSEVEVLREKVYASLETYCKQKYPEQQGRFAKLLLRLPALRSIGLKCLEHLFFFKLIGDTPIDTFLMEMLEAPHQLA
human Thyroid Receptor alpha (THRa1), THRA (gene 7067), sequence (P10827 whole entry, looked up, the tested form may be a part): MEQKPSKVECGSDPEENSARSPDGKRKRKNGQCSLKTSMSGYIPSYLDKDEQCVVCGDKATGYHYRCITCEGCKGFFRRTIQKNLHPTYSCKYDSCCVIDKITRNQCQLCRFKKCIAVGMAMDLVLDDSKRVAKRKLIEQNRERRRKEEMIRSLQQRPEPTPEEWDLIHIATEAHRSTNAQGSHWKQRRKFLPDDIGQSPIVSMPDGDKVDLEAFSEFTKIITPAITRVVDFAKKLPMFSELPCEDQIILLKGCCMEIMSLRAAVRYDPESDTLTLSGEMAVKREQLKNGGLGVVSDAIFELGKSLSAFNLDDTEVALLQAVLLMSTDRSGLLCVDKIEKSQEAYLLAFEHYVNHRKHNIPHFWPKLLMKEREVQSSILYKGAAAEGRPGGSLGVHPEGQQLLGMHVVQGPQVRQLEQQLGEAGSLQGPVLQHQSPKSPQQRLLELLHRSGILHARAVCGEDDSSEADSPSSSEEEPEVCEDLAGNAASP
human RAR-related Orphan Receptor gamma (RORg), RORC (gene 6097), sequence (P51449 whole entry, looked up, the tested form may be a part): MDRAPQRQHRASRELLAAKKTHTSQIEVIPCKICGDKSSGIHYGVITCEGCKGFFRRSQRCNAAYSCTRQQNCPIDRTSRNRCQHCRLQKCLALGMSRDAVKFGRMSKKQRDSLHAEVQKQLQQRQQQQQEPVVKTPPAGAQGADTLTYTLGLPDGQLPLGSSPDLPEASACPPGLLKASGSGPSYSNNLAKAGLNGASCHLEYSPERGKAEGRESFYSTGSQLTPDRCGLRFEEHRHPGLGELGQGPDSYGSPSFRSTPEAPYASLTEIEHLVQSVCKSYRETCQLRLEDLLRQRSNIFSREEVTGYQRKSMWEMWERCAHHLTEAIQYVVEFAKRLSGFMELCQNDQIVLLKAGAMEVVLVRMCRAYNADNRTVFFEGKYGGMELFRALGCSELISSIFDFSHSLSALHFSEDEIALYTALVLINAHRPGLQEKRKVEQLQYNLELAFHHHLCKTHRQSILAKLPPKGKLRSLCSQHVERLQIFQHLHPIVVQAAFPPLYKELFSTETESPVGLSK
Retinoic acid receptor RXR-alpha (Homo sapiens), sequence (P19793 whole entry, looked up, the tested form may be a part): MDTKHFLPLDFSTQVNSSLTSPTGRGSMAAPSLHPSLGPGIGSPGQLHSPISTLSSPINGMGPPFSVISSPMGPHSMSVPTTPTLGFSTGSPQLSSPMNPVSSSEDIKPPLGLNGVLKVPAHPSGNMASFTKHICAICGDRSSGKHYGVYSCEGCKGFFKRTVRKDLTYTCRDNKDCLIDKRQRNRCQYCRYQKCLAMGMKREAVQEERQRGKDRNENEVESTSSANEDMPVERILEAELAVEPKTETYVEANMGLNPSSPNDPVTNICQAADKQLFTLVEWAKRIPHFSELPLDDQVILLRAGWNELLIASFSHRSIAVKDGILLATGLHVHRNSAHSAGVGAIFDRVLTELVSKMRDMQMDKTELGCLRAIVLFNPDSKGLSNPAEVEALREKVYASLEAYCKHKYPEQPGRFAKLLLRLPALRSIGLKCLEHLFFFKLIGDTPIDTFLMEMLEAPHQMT
human RAR-related Orphan Receptor beta (RORb), RORB (gene 6096), sequence (Q92753 whole entry, looked up, the tested form may be a part): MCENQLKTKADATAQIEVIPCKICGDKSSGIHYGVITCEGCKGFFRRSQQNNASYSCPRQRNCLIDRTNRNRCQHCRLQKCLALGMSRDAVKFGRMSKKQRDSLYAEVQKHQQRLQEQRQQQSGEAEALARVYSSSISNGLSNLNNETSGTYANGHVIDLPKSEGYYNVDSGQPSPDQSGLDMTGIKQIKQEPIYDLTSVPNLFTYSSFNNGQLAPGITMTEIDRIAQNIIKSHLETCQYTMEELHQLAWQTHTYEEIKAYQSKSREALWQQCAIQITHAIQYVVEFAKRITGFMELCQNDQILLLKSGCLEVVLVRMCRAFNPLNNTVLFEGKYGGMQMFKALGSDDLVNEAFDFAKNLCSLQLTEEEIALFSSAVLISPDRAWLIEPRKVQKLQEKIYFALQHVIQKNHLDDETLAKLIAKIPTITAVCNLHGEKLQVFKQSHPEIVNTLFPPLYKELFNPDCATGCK

O=S(=O)(F)C(F)(F)C(F)(F)C(F)(F)C(F)(F)F
inactive: [1] | [2] | [3] | [4]

BrCc1ccc(Br)cc1
inactive: [1] | [2] | [5] | [3] | [4]

O=c1[nH]c(=O)n(Cl)c(=O)n1Cl
not listed: [2] | [4]
inactive: all other assays above

CCCCN(CCCC)C(=S)S
active: [1] 5.99 µM | [2] 5.69 µM
not listed: [6]
inactive: all other assays above

O=C(NC(=O)c1c(F)cccc1F)Nc1ccc(Cl)cc1
active: [1] 0.636 µM
inactive: [7] | [8] | [4]

COC(=O)Nc1cccc(OC(=O)Nc2cccc(C)c2)c1
inactive: [1] | [2] | [6] | [8]

CC1CC(=O)O1 (stereo unspecified)
inactive: [1] | [5] | [7]

CCCCC(CC)C(=O)Cl (stereo unspecified)
inactive: [1] | [2] | [5]
